Hits are enriched below; roughly 19% of the tested compounds scored in any of these assays.
HT1080NT lethal: qHTS for induction of synthetic lethality in tumor cells producing 2HG: qHTS for the HT-1080-NT fibrosarcoma cell line; AID 686970, 2013; Potency, µM (highest dose often 46.1 µM), for the others: at the top dose activity, negative = less viability, most hits filed as cytotoxic; 360,000 compounds, 1.6% hits; HT-1080-NT fibrosarcoma viability, CellTiter-Glo ATP luminescence, 48 h;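 note: NT is the 2HG producing partner of a matched IDH1 knockdown line; potency is the fitted concentration of half-maximal effect; 0% = DMSO-treated cells and -100% = media-only wells without cells; nearly all actives have a fitted effect of over 55% in size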
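Compounds were tested in concentration-response format on HT-1080-NT cells for 48 hours at 37 degrees C. Cell viability came from CellTiter-Glo luminescence; curves were classified by r2, response magnitude and activity.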
TDP1 cell noCPT: qHTS for Inhibitors of human tyrosyl-DNA phosphodiesterase 1 (TDP1): qHTS in cells in absence of CPT; DT40 Tdp1-/- hTDP1 cells, no CPT, ATP luminescence, 48 h; Potency, µM (doses to about 46.2 µM), for the others: top-dose activity change, negative = growth inhibition, hits mostly inhibitors; 420,000 compounds, 15% hits; AID 686978, 2013; note: potency is the fitted concentration of half-maximal effect; nearly all actives have a fitted effect of over 55% in size
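Compound effects on proliferation are scored in DT40 Tdp1-/-;hTDP1 cells in the absence of CPT. ATP levels (CellTiter-Glo luminescence) are recorded after a ≥48 hr, 37 °C incubation.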
HT1080 IDH1KD tx: qHTS for induction of synthetic lethality in tumor cells producing 2HG: qHTS for the HT-1080-IDH1KD cell line. Potency, µM (highest dose often 46.1 µM), for inactives: at the top dose activity, negative = toxicity, most hits filed as cytotoxic. 360,000 compounds, 2% hits. HT-1080 IDH1 knockdown viability, ATP luminescence, 48 h. AID 686971, 2013;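 note: potency is the fitted concentration of half-maximal effect; 0% = DMSO wells and -100% = cell-free medium wells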
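HT-1080-IDH1KD cells (IDH1 knocked down), 750/well in RPMI with 5% FBS, treated with compound 48 h at 37 degrees C. Viability by CellTiter-Glo luminescence, normalised to DMSO and no-cell wells; concentration-response curves classed.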
IL-1B inflam inh: qHTS for Inhibitors of Inflammasome Signaling: IL-1-beta AlphaLISA Primary Screen; THP-1 LPS/ATP IL-1B secretion, AlphaLISA, 16 h; stronger effect = lower value; activity change, % at 57.5 µM; 360,000 compounds, 4.7% hits; in the data active = activity change below about -50%; inconclusive = mostly about -30% to -49%
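THP-1 cells pretreated 1 hr with compounds (up to 57.5 uM final), then stimulated with LPS (250 ng/mL final) plus ATP (1.25 mM final); secreted IL-1B measured by AlphaLISA after 16 hr, decreased signal indicating inhibition.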
ELG1 DNA repair: qHTS screen for small molecules that inhibit ELG1-dependent DNA repair in human embryonic kidney (HEK293T) cells expressing luciferase-tagged ELG1; HEK293T ELG1-luciferase reporter, luminescence, 16 h; DNA damage induced by 5-fluorouridine; Potency, µM (doses to about 46.1 µM), inactives show at the highest dose activity change, negative = inhibition, actives largely listed as inhibitors; 330,000 compounds, 2.3% hits; AID 504467, 2011; note: potency is the fitted concentration of half-maximal effect; nearly all actives have a fitted effect of over 55% in size
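Reporter activity after DNA damage by 5-fluorouridine is monitored. Compound-treated cells incubate 16 hr at 37 °C, then ONE-Glo is added for 30 min before luminescence reading.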
TDP1 cell CPT: qHTS for Inhibitors of human tyrosyl-DNA phosphodiesterase 1 (TDP1): qHTS in cells in presence of CPT. chicken DT40 Tdp1-/-;hTDP1 cells + 20 nM CPT, ATP luminescence, 48 h. Potency, µM (top dose mostly 46.2 µM), without a hit: at the highest dose activity change, negative = growth inhibition, hits mostly inhibitors. 420,000 compounds, 12% hits. AID 686979, 2013; note: potency is the fitted concentration of half-maximal effect; nearly all actives have a fitted effect of over 55% in size
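Chicken DT40 Tdp1-/- cells complemented with human TDP1, 400 cells/well, exposed to compounds plus 20 nM camptothecin for at least 48 h at 37 C; viability read as ATP content by CellTiter-Glo luminescence.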
The depositor's hits bear a star; ? = inconclusive; . = no result shown; ! = a repeat was not active. Unless noted, calls come from the whole dose curve; as a rule, active = well fitted curve in the direction sought with a large enough effect; inconclusive = small, poorly fitted or top-dose-only effect, or another doubt; inactive = no such curve, though single readings can be large; an effect the other way counts as inactive or inconclusive. Unless noted, % is set by controls: 0 for no effect and ±100 for the full control effect.

SMILES | HT1080NT lethal | TDP1 cell noCPT | HT1080 IDH1KD tx | IL-1B inflam inh | ELG1 DNA repair | TDP1 cell CPT
Cc1ccc2c(c1)N(C(=O)CCC(=O)NCCCN1CCN(C)CC1)CC(C)O2 (centres undefined) | -10.4% | 11.6% | 6.4% | -15.2 | 0.0% | 4.7%
CCCCCC(=O)N1C[C@@H](O)[C@H](n2cc(-c3ccc(F)cc3)nn2)C[C@@H]1c1ccc(C)cc1 | -5.4% | 18.4µM* | -11.1% | -16.3 | . | ?
CCC(C)NC(=S)Nc1ccc2nc(N3CCN(CC)CC3)cc(C)c2c1 (centres undefined) | -3.4% | 23.1µM* | -1.1% | 0.5 | -25.5% | ?
CC(C)C[C@H]1CN([C@@H](Cc2ccccc2)CN2CCC[C@H]2CN2C(=O)C(=O)NC[C@@H]2Cc2ccc(O)cc2)C(=O)C(=O)N1CC1CCCCC1 | ? | ? | ? | -94.1* | . | ?
O=C(C1=C[C@H](c2ccc3c(c2)OCO3)C[C@H](OCc2ccc(CO)cc2)O1)N1CCN(Cc2ccc3c(c2)OCO3)CC1 | -5.5% | ? | -6.7% | ? | 16.4µM* | ?
CC(C)Oc1ccc(/C(O)=C2/C(=O)C(=O)N(CCN3CCNCC3)C2c2ccc(C(C)C)cc2)cc1 (centres undefined) | -0.3% | 17.1% | 0.8% | 14.7 | ? | 6.8%
Cc1nn2c(=O)cc(COC(=O)c3ccc(NC(=O)COc4ccccc4F)cc3)nc2s1 | . | 5.17µM* | . | . | . | 5.8µM*
Cc1cc(C)cc(NC(=O)C(=O)NCCc2sc(-c3cccc(F)c3)nc2C)c1 | . | -3.0% | . | . | . | 3.2%
Cc1ccccc1C=Nc1ccccc1C(N)=O | 16.4µM* | 4.61µM* | 16.4µM* | -1.4 | ? | 5.17µM*
O=C1NC[C@H](Cc2ccc(O)cc2)N(C[C@@H]2CCCN2C[C@H](Cc2ccccc2)N2C[C@H](Cc3ccccc3)N(CC3CCCCCC3)C(=O)C2=O)C1=O | ? | ? | ? | -17.4 | . | ?
CC(=O)N1CCC2(CC1)CN(c1ccncc1)C2 | . | -7.6% | . | . | . | 2.1%
COc1ccc(C(C(=O)NC2CCCC2)N(C(=O)c2snc(C(N)=O)c2N)c2cc(C)ccc2OC)cc1OC (centres undefined) | -12.2% | 18.4µM* | -28.9% | -11.5 | -3.7% | ?
COc1ccc(C(=O)Nc2nc(CC(=O)NCCc3ccccc3)cs2)cc1 | 0.6% | ? | 0.3% | -52.3* | -22.2% | ?
O=C(NCC1Cc2cccc(-c3cnccn3)c2O1)C1COc2ccccc2O1 (centres undefined) | . | -18.8% | . | . | . | 9.5%
Cc1ccc(OCc2cc(C(=O)NCC(C)(C)N3CCOCC3)no2)cc1C | -3.7% | ? | -6.7% | -69.6* | ? | ?
O=C(COc1ccccc1F)Nc1ccccc1OCc1cc(=O)n2ccccc2n1 | . | -16.2% | . | . | . | 12.9%
COc1ccc(N=C2C(=Nc3ccc(OC)cc3)N(c3ccc(OC)cc3)C(=S)N2C(=O)c2ccc(OC)cc2)cc1 | -6.1% | 18.4µM* | 0.7% | ? | ? | ?
CCOC(=O)C1CCN(c2ncnc3c2nnn3C)CC1 | . | -14.1% | . | . | . | -8.7%
CCCOc1ccc(Oc2nc(-c3ccncc3)nc3ccccc23)cc1 | 4.5% | ? | 12.0% | 26.1 | ? | 5.0%
CC(=O)c1ccc(NC(=O)c2noc3c2CCc2ccccc2-3)cc1 | . | -8.4% | . | . | . | ?
COc1ccc2c(c1)cc1c(=O)n(CC(=O)NCCCN3CCOCC3)nc(C)n12 | -4.2% | -19.1% | -6.3% | 0.9 | ? | 2.5%
CCc1ccc(-c2nc(CN3CCCC(C(=O)NCCc4ccc(OC)c(OC)c4)C3)c(C)o2)cc1 (centres undefined) | -29.6% | 13µM* | ? | -58.6* | ? | 23.1µM*
O=C(COc1ccccc1)N/N=C/c1ccc(O[C@@H]2O[C@H](CO)[C@@H](O)[C@H](O)[C@H]2O)cc1 | -0.5% | 7.3% | -10.7% | 2.6 | ? | -4.0%
COc1ccc(CC(=O)NCc2csc(-c3cccs3)n2)cc1OC | -0.9% | ? | -14.2% | 81.9 | ? | -29.7%
COC(=O)C1(C(=O)OC)C[C@H](/C=C/c2ccccc2)N(Cc2ccccc2OC)[C@@H]1c1cccs1 | -14.2% | 23.1µM* | -8.8% | -0.5 | . | 25.9µM*
SMILES | HT1080NT lethal | TDP1 cell noCPT | HT1080 IDH1KD tx | IL-1B inflam inh | ELG1 DNA repair | TDP1 cell CPT
CCOc1ccc(C(=O)COC(=O)c2c(-c3ccccc3)noc2C)cc1 | ? | 20.6µM* | ? | 28.9 | -25.4% | ?
CC(C)(C)c1ccc(NC(=O)c2cc(C3CCCN(C(=O)CCc4ccccc4)C3)on2)cc1 (centres undefined) | -6.9% | 11.6µM* | -28.2% | 0.0 | . | 8.2µM*
CCN(CC)CCN(CC(=O)N(C1CCCCC1)C1CCCCC1)C(=O)c1ccco1 | -3.6% | ? | -1.4% | -21.2 | 0.3% | ?
CC1(C)CC(=O)C=C(c2n[nH]nc2-c2ccc(F)c(F)c2)C1 | 2.1% | -26.5% | 8.3% | 10.4 | . | -12.7%
O=C(c1ccccc1)N1CCN(CCc2ccncc2)CC1 | . | -4.5% | . | . | . | -16.6%
Cc1c(C(=O)NCCC#N)sc(=O)n1Cc1ccccc1F | 33.7% | 20.0% | 23.2% | 23.9 | . | -12.4%
Cc1nn(-c2ccccc2)c(C)c1C(=O)OCC(=O)Nc1ccccc1 | 0.9% | -26.7% | -13.8% | -12.8 | ? | ?
CCOC(=O)C1=CC[C@@H](c2ccccc2)N(S(=O)(=O)c2ccc(C)cc2)[C@H]1C#N | 16.4µM* | ? | ? | -25.0 | . | ?
CCN1C(=O)[C@H]2[C@@H](c3ccc(-c4ccc(OC)cc4)cc3)N3CCC[C@@]3(C(=O)OC)[C@H]2C1=O | 8.7% | 14.6µM* | -0.6% | 14.2 | ? | ?
CCC12CN(C(=O)c3ccc(C)cc3)CC(CC)(CN(C(=O)c3ccc(C)cc3)C1)C2=O | 2.7% | ? | 5.4% | -1.9 | -29.1% | -6.1%
O=C(NCCNCCO)c1c(O)c2cccc3c2n(c1=O)CCC3 | ? | ? | -23.4% | -21.0 | 6.51µM* | ?
Cc1ccc(C(=O)c2c3ccc(C(F)(F)F)cc3[n+]([O-])n2CCCN)cc1 | 2.2% | 23.1µM* | 1.5% | -52.8* | ? | 23.1µM*

Screening results deposited in PubChem by National Center for Advancing Translational Sciences (NCATS).
